Shown are actives, neighbours in structure and some others; about 3.5% of the full set was active somewhere.
FadD28 FP inh = blocks FadD28 binding to the bisubstrate probe; fluorescence polarization; inhibition, % at 12.5 µM; 0.22% of 360,000 active; AID 588549; in the data active = inhibition above about 8.5%, passing the limit was not always enough; inconclusive = no clear call, values can overlap the other calls
FBA Mtb inh = Mtb fructose-bisphosphate aldolase inhibition; 2.3% of 360,000 active; purified M. tuberculosis FBA, fluorescence read-out; inhibition, % at 1 µM; P9WQA3; in the data active = inhibition above about 27%
Mtb hypoxia inh = Mtb hypoxia fluorescent reporter inhibition. fluorescence inhibition, % (no concentration beside the values). 0.1% of 300,000 active. M. tuberculosis hypoxia-regulated fluorescent reporter, fluorescence. AID 1159583; in the data active = fluorescence inhibition mostly above about 23%, no sharp cut-off; inactive = mostly below about 17%
Rv3671c inh = Rv3671c (M. tuberculosis) protease inhibition. P9WHR9. inhibition, % at 5.96 µM. 0.048% of 320,000 active. AID 2606; in the data active = inhibition above about 38%;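 also: extracellular domain of Rv3671c used as enzyme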
GDH-TPI inh = GDH-TPI coupled enzyme inhibition counter-screen. GDH-TPI coupled enzyme counterscreen, NADH absorbance. inhibition, % at 4.8 µM. 1.2% of 360,000 active. AID 588335; in the data active = inhibition above about 30%
Mtb UGM inh = blocks M. tuberculosis UGM enzyme; P9WIQ1; purified UGM, fluorescence polarization probe displacement; inhibition, % at 10 µM; 0.06% of 320,000 active; in the data active = inhibition above about 10%, passing the limit was not always enough; inconclusive = no clear call, values can overlap the other calls
Target sequence (P9WIQ1 whole entry, looked up): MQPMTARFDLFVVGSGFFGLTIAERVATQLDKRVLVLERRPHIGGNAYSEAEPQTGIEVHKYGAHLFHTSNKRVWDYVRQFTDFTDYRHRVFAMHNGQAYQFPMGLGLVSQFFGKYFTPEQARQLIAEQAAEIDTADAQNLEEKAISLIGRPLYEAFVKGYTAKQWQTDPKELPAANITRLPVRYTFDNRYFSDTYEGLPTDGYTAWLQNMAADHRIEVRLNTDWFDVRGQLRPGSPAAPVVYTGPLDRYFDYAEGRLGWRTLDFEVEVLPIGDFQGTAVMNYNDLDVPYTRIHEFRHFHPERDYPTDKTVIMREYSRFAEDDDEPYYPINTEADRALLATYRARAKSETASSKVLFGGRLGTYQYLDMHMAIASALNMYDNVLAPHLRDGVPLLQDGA
Large screens that a line does not name were inactive.

Cc1ccc(/C=C2\C(=O)NC(=O)N(CC3CCCO3)C2=O)s1 (configuration not stated)	none
COc1ccccc1/C=C/C=N/NC(=O)c1ccco1	GDH-TPI inh 37 (no result: Mtb hypoxia inh)
CN1CCN(Cc2c(O)ccc3c(=O)c(Oc4ccccc4Cl)c(C(F)(F)F)oc23)CC1	none (no result: Mtb hypoxia inh)
Cc1cc(NC(=O)c2sc(Nc3cccc(C(F)(F)F)c3)nc2N)no1	GDH-TPI inh 33.4
O=C(C[C@H]1C[C@H](C(=O)N2CCOCC2)[C@@]2(CCC3CCCC3)c3[nH]c4cc(-c5ccco5)ccc4c3CCN2C1=O)NCCN1CCOCC1	FBA Mtb inh 41 (no result: Rv3671c inh, Mtb UGM inh)
CSc1nc(NCCCO)c2c3c(sc2n1)CN(C)CC3	FBA Mtb inh 176
COC(=O)NN=Cc1cn(CCCOc2ccccc2)c2ccccc12	none (no result: FadD28 FP inh, FBA Mtb inh, Rv3671c inh, GDH-TPI inh, Mtb UGM inh)
CCc1cc(=O)oc2cc(C)cc(O)c12	none (no result: Mtb hypoxia inh)
CCCCC(C)Sc1nc2c([nH]1)c(=S)n(C)c(=O)n2C (configuration not stated)	GDH-TPI inh 31 (no result: Mtb hypoxia inh, Rv3671c inh, Mtb UGM inh)
Cc1ccc(N/C=C(\C#N)c2ccc(OCCCF)cc2)cc1	GDH-TPI inh 41
C#CCOCCOCCOCCNc1nc(N2CCN(C(=O)C(CCCCN)n3cc(CCCC)nn3)CC2)nc(N2CCN(C(=O)C(C(C)C)n3cc(CCO)nn3)CC2)n1 (configuration not stated)	none (no result: FadD28 FP inh, FBA Mtb inh, Rv3671c inh, GDH-TPI inh, Mtb UGM inh)
O=C(N/N=C/C(Br)=C/c1ccccc1)C(O)c1ccccc1 (configuration not stated)	GDH-TPI inh 43.5 (no result: Mtb hypoxia inh)
COc1ccccc1C(=O)NCCNc1nc2cc(C)cc(C)c2cc1C#N	none
O=C(CCN1C(=O)S/C(=C\c2ccc(F)cc2)C1=O)Nc1ccc(O)cc1C(=O)O	GDH-TPI inh 43
Fc1cccc(CCN2C(=S)NCC2Cc2ccccc2)c1 (configuration not stated)	none (no result: FadD28 FP inh, FBA Mtb inh, Rv3671c inh, GDH-TPI inh, Mtb UGM inh)
CCN(CC)c1ccc(N=Cc2c(O)[nH]c(=O)[nH]c2=O)cc1	GDH-TPI inh 35
NC(=S)NN=C1CC(n2nnn(-c3cccc(Cl)c3)c2=S)C2COC1O2 (configuration not stated)	none (no result: FadD28 FP inh, FBA Mtb inh, Rv3671c inh, GDH-TPI inh, Mtb UGM inh)
COC(=O)C1=CN(CCCN2CCCC2=O)C=C(C(=O)OC)C1c1cccs1	none
NC(=S)NN=Cc1coc2ccc(O)cc2c1=O	none (no result: FadD28 FP inh, FBA Mtb inh, Rv3671c inh, GDH-TPI inh, Mtb UGM inh)
Cc1ccc(S(=O)(=O)Nc2ccc(Nc3nccn4c(-c5ccc6ccccc6c5)cnc34)cc2)cc1	GDH-TPI inh 32 (no result: Mtb hypoxia inh, Rv3671c inh, Mtb UGM inh)
O=C1CCC(OCc2ccccc2)CCN1CCC(Sc1ccccc1)c1ccccc1 (configuration not stated)	none (no result: FadD28 FP inh, FBA Mtb inh, Rv3671c inh, GDH-TPI inh, Mtb UGM inh)
CCOCCC(=O)Nc1ccc2c(c1)c(=O)n(C)n2-c1ccccc1F	FBA Mtb inh 181 (no result: Mtb hypoxia inh, Rv3671c inh, Mtb UGM inh)
C=CCc1c(C)nc(SC)nc1Nc1ccc(C(C)=O)cc1	GDH-TPI inh 48 (no result: Mtb hypoxia inh)
COc1cc(C=NN(C)C)cc(Br)c1O	none (no result: FadD28 FP inh, FBA Mtb inh, Rv3671c inh, GDH-TPI inh, Mtb UGM inh)
COc1cc(/C=C/c2ccc3cccc(O)c3n2)cc(OC)c1OC	FadD28 FP inh 13
COC(=O)CNC(=O)CSc1nc2sc(-c3ccccc3)cc2c(=O)n1-c1ccccc1	GDH-TPI inh 47
COc1ccc(-c2ccc(C=NNC(=O)Cc3nnc(N)s3)o2)cc1Cl	none (no result: FadD28 FP inh, FBA Mtb inh, Rv3671c inh, GDH-TPI inh, Mtb UGM inh)
COc1ccc(/C=C/C(=O)Nc2nc(C)c(C(=O)N(C)C)s2)cc1OC	GDH-TPI inh 34
CCOc1ccc(NS(=O)(=O)c2ccc3[nH]c(=O)c(=O)[nH]c3c2)cc1	none
CC(C)(C)OC(=O)CC1CC=CCC(CC(=O)NCCO)C(=O)NC(C(C)(C)C)COC1=O (configuration not stated)	none (no result: FadD28 FP inh, FBA Mtb inh, Rv3671c inh, GDH-TPI inh, Mtb UGM inh)
COc1ccc(C=C(C#N)C(=O)Nc2cccc(C)c2C)cc1C(=O)O	none (no result: FadD28 FP inh, FBA Mtb inh, Rv3671c inh, GDH-TPI inh, Mtb UGM inh)
Cc1cc2nc(-c3ccc(NC(=O)C(C)C)cc3)oc2cc1C	FBA Mtb inh 138 (no result: Mtb hypoxia inh)
CC(=O)C1C(c2ccccc2)NC(=O)N(Cc2ccccc2)C1C (configuration not stated)	none (no result: FadD28 FP inh, FBA Mtb inh, Rv3671c inh, GDH-TPI inh, Mtb UGM inh)
COC(=O)[C@]12C(=O)NCC(CN1c1ccc(Cl)c(C)c1)N2C	none (no result: FadD28 FP inh, FBA Mtb inh, Rv3671c inh, GDH-TPI inh, Mtb UGM inh)
CN1CCN(CCCNC(=O)c2ccc3c(c2)N(Cc2ccc(F)cc2)CCS3)CC1	FBA Mtb inh 158.5
COc1cc(/C=C/C(=O)N2CCC=CC2=O)cc(OC)c1OC	GDH-TPI inh 35 (no result: Mtb hypoxia inh)
O=C(NC1CCCCC1)c1cccc2c1C(=O)c1ccc(N3CCC(Cc4ccccc4)CC3)cc1S2(=O)=O	Mtb UGM inh 19
N#Cc1cc([N+](=O)[O-])ccc1Oc1cccc(C=NNC(=O)c2ccc(Cl)cc2)c1	none (no result: FadD28 FP inh, FBA Mtb inh, Rv3671c inh, GDH-TPI inh, Mtb UGM inh)
O=C(CN1CCSCC1)NN=Cc1cccc(Cl)c1	none (no result: FadD28 FP inh, FBA Mtb inh, Rv3671c inh, GDH-TPI inh, Mtb UGM inh)
CSc1ccc(/C=C/C(=O)N2CCN(c3ccccn3)CC2)cc1	GDH-TPI inh 32.3
